One test has as its system CRL-7250. Briefly: Cytotoxic Profiling of Annotated Libraries Using Quantitative High-Throughput Screening (AID 1296008). Also: potency is read from the fitted curve at half-maximal effect. As to max response: % is scaled to controls: 0 for no effect and ±100 for the full control effect. The settings on record: Five cell lines viability, CellTiter-Glo ATP luminescence, 48-72 h; max response: hits give low values. The essentials:
(§1)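 Compounds were pin-transferred onto cells and incubated 48 or 72 hr at 37 degree Celsius, 95% humidity. CellTiter-Glo was added, plates sat 10 min at room temperature, then ATP-coupled luminescence was imaged as the viability read-out.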
On the technique in general: In ATP-based viability assays light output follows the ATP content of the culture.

Test [1] has as its system HaCat. The test is described as above. The settings on record: Five cell lines viability, CellTiter-Glo ATP luminescence, 48-72 h; max response: hits give low values. The essentials:
as §1

For the next test, the system named is KB-3-1. The description is as above. The settings on record: Five cell lines viability, CellTiter-Glo ATP luminescence, 48-72 h; max response: hits give low values. An outline of the steps: as §1
The subject of another test is NIH3T3. Described as above. The settings on record: Five cell lines viability, CellTiter-Glo ATP luminescence, 48-72 h; max response: hits give low values. An outline of the steps: as §1
Test [2] concerns HACAT. Kind of test: qHTS assay to identify novel small-molecules to repurpose for Merkel cell carcinoma treatment (AID 1296009). The settings on record: MCC and control cell lines, CellTiter-Glo viability, 72 h; at 44.8 µM (top of the series) unless noted. The essentials:
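Cells exposed to NPC (8-point) and MIPE (11-point) compound dilutions for 72 hr at 37 degree celsius; viability read by CellTiter-Glo luminescence, normalized to no-cell and DMSO in-plate controls.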

Each structure is given as a SMILES string. Results filed as inconclusive are left out. Unmarked numbers belong to inactive results. Calls of active or inactive are those of the source. Calls follow the shape of the dose curve; as a rule, active = well fitted inhibition curve with a large enough effect; inconclusive = small, poorly fitted or top-dose-only effect; inactive = flat fitted curve, though single readings scatter.
Also: nearly all actives have a fitted effect of over 60% in size.

As to `N#Cc1cc(C2=Nc3ccc(Br)cc3NC(=O)C2)ccn1`, the max response with CRL-7250 is -3.76%; in the test on HaCat [1], 4.97%; in the test on KB-3-1, 4.39%. Also, the call with NIH3T3 was inactive.
With `O=C(NCC(=O)N1CCCC1)Nc1ccc2cnccc2c1`, the max response in the test with CRL-7250 was -0.26%; with HaCat [1], -20.6%; with KB-3-1, -4.72%; in the test on NIH3T3, -5.01%.
For `CCC(C)/C=C(C)/C=C/C1=CC2=CC(=O)C3(C)OC(C)(O)C(C(=O)OC)C3C2=CO1` (centres undefined), in that order: 2.86%, 4.73%, 0.0483% and -9.14%.
For `CC(C)=CCc1cc2c(cc1O)OC[C@H]1c3ccc(O)cc3O[C@@H]21`, the max response in the test with CRL-7250 was -7.41%; with HaCat [1], -13.5%; in the test on KB-3-1 it was -5.17%; with NIH3T3 it was -23.2%.
Turning to `CCC(C)C(=O)OC12C(OC(C)=O)C(C)C3(O)C(C=C(CO)CC4(O)C(=O)C(C)=CC43)C1C2(C)C` (centres undefined), the max response is -7.79% in the test on CRL-7250 and -11.4% in the test on HaCat [1]. The compound was classed as inactive in the test on KB-3-1 and with NIH3T3.
As to `C=C1C(=O)O[C@@H]2/C=C(/C)[C@@H](OC(C)=O)C/C=C(\C)C[C@@H](OC(=O)/C(=C/CO)CO)[C@@H]12`, the max response in the test on CRL-7250 was 3.05%; in the test with HaCat [1], -3.88%; in the test with NIH3T3, 0.581%. For the same compound, in the test on KB-3-1, the compound was classed as inactive.
As for `CN[C@H]1CC[C@@H](c2ccc(Cl)c(Cl)c2)c2ccccc21`, the figures for the Potency in the test with CRL-7250, in the test on HaCat [1] and with NIH3T3 were 3.76 µM (active), 15 µM (active) and 11.9 µM (active), respectively. The max response in the test on KB-3-1 was -11.2%.
In the case of `C[C@@H](NC(=O)[C@H](O)c1cc(F)cc(F)c1)C(=O)N[C@@H]1C(=O)N(C)c2ccccc2-c2ccccc21`, the max response is 0.116% in the test with CRL-7250, -11.4% in the test on HaCat [1], 5.92% with KB-3-1 and -0.195% with NIH3T3.
For `CC(C)C(C)C(O)C1CC23CC(=O)C4(O)C(=C2CCC3C1C)C=CC1(O)CC(O)CCC14C` (centres undefined), in that order: -22.9%, 2.09%, 5.36% and -0.33%.
With `Cc1ccc(C)c(NC(=O)[C@@H]2CCCN2S(=O)(=O)c2cccc3cccnc23)c1`, the max response is -9.22% in the test on CRL-7250, -26.4% in the test on HaCat [1], 9.71% in the test with KB-3-1 and -29.5% with NIH3T3.
Regarding `Cc1ccc(C(C)C)c(O[C@@H]2O[C@H](CO)[C@@H](O)[C@H](O)[C@H]2O)c1`, the Potency in the test on CRL-7250 was 16.1 µM (active). Besides, the max response in the test on HaCat [1] was -17.5%; in the test on KB-3-1, -7.27%; in the test with NIH3T3, 2.1%.
Consider `CC1(C)CCC(C)(C)c2cc(C#Cc3ccc(C(=O)O)cc3)ccc21`, for which the results for the max response in the test on CRL-7250, in the test with HaCat [1] and in the test on KB-3-1 were -18.1%, -1.18% and -2.7%, respectively. In the test on NIH3T3, the outcome was inactive.
In the case of `CC(C)CCNc1ncccc1C(=O)N1CCN(Cc2ccccc2)CC1`, the max response in the test with CRL-7250 was -4.32%; in the test on HaCat [1], 1.63%; with KB-3-1, 4.22%; with NIH3T3, 2.66%.
In the same order, the values of `C/C(=C\CO[C@@H]1O[C@H](CO[C@H]2OC[C@](O)(CO)[C@H]2O)[C@@H](O)[C@H](O)[C@H]1O)C(C)(C)O` are -3.13%, -2.99%, 2.14% and 3.25%.
Take `COC(=O)c1ccnc(-c2cc(C(=O)Nc3ccc(C4(N)CC4)cc3)ccn2)c1`: the values for the max response with CRL-7250, in the test with KB-3-1 and in the test on NIH3T3 were -5.77%, -6.68% and -5.19%, respectively. The outcome in the test with HaCat [1] and in the test with HACAT [2] was inactive.
On to `CCC(CC)Nc1nc(C)c(-c2ccc(OC(F)(F)F)cc2OC)nc1OC`, for which the max response in the test with CRL-7250 is -15%; with KB-3-1 it was 0.138%; in the test on NIH3T3 it was 0.268%. In addition, the call with HaCat [1] and in the test on HACAT [2] was inactive.
As to `COCCNCc1ccc(-c2cc3nccc(Oc4ccc(NC(=O)C5(C(=O)Nc6ccc(F)cc6)CC5)cc4F)c3s2)nc1`, the Potency was 18.4 µM (active) with CRL-7250, 23.1 µM (active) in the test on HaCat [1], 6.51 µM (active) in the test with KB-3-1 and 0.731 µM (active) in the test on NIH3T3.
Turning to `Fc1ccc(N2CCN(CCC3OCCc4ccccc43)CC2)cc1` (centres undefined), the figures for the max response in the test with CRL-7250, with KB-3-1 and in the test on NIH3T3 were -11.3%, -21.6% and -0.639%, respectively. Moreover, the result in the test on HaCat [1] and in the test with HACAT [2] was inactive.
On to `CCNC(=O)N1CCCN(c2ccc(C(=O)NCCc3ccc(Cl)cc3Cl)cc2NC(=O)c2cccc(Cl)c2)CC1`, for which the max response in the test with CRL-7250 was -3.91%; with KB-3-1 it was -2.47%; in the test on NIH3T3, 2.92%. The call in the test on HaCat [1] and in the test with HACAT [2] was inactive.
With `COc1cc(/C=C2\CC[C@H]3COC[C@@H](c4cc(F)c(F)c(F)c4)N3C2=O)ccc1-n1cnc(C)c1`, the max response with CRL-7250 was 3.12%. Also, the result with HaCat [1], with KB-3-1, with NIH3T3 and in the test on HACAT [2] was inactive.
As to `C[C@@H]1CC[C@@]23CC[C@]4(C)[C@@](C=CC5[C@@]6(C)CC[C@H](O)C(C)(C)C6CC[C@]54C)(OC2=O)C3[C@H]1C` (some centres undefined), in the test with CRL-7250, the compound was classed as inactive. The figures for the max response with HaCat [1], in the test with KB-3-1 and in the test with NIH3T3 were -10.7%, 7.23% and 0.572%, respectively.
Take `CCOC(=O)N1CCC(N2CCC[C@@H](NC(=O)c3ccccc3C)C2)CC1`: the values for the max response with CRL-7250 and in the test with KB-3-1 were -6.33% and 8.62%, respectively. For the same compound, the call in the test on HaCat [1], in the test with NIH3T3 and in the test on HACAT [2] was inactive.

The record behind these values is PubChem BioAssay (NCATS).
